Compound activity (PubChem)
SMN2 splice enh: increases expression of the SMN2 splice variant. HEK293 SMN2-luciferase splicing reporter, luminescence, 30-36 h. 2.8% of 210,000 active. Potency, µM (series often up to 46.1 µM), most hits filed as activators; note: nearly all actives have a fitted effect of over 55% in size
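HEK293 cells carry an SMN2 minigene-luciferase reporter in which exon 7 inclusion puts luciferase in frame. Cells were seeded at 2000 cells/well, attached for 10-12 hours, then exposed to compounds for 30-36 hours at 37C before ONE-Glo luminescence.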
ELG1 genotox: induces genotoxicity in HEK293T cells with luciferase-tagged ELG1; HEK293T ELG1-luciferase reporter, luminescence, 16 h; Potency, µM (top dose mostly 46 µM), usual class: activators; 1.3% of 330,000 active; AID 504466; note: nearly all actives have a fitted effect of over 60% in size
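16 hr compound incubation (37 °C, 5% CO2) of HEK293T cells carrying luciferase-tagged ELG1; luciferase then measured by ONE-Glo luminescence after 30 min at RT.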
Rab9 promoter act: Rab9 promoter activation; 2.8% of 320,000 active; Huh7 Rab9 promoter-luciferase reporter, luminescence, 24 h; AID 485297; Potency, µM (top dose mostly 9.22 µM), actives largely listed as activators; note: nearly all actives have a fitted effect of over 60% in size
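Huh7 cells stably carrying Rab9 promoter–luciferase reporter, plated 1500 cells/well, compound added after 2 h and incubated 24 h at 37 °C; luciferase luminescence then read after 10 min with detection reagent.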
p53 reactivator: restores transcriptional activity of mutant p53; 0.063% of 320,000 active; H1299 p53-A138V BP100-luciferase reporter, luminescence, 24 h; AID 504706; Potency, µM (highest dose often 92.2 µM), usual class: activators; note: nearly all actives have a fitted effect of over 45% in size
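p53-null H1299 cells stably carrying temperature-sensitive p53-A138V and a BP100-luciferase reporter were pinned with compounds (4-point, 1:5 series) and held 24 hrs at 37 deg C. Luminescence was read 10 min after detection reagent.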
NPC1 promoter act: activators of NPC1 promoter. 2.4% of 320,000 active. Huh7 NPC1 promoter luciferase reporter, 24 h. Potency, µM (top dose mostly 9.22 µM), most hits filed as activators; note: nearly all actives have a fitted effect of over 60% in size
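Stably transfected Huh7 (NPC1 promoter→luciferase), 1500 cells/well in Opti-MEM + 10% FBS, 2 h settle, then compound 24 h at 37 °C. Luminescence after 10 min with Amplite reagent.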
FLuc modulator: counter-screen for miR-21 project: firefly luciferase inhibitors or activators; purified FLuc, Km substrates, luminescence inhibition; 6.9% of 360,000 active; Potency, µM (doses to about 57.5 µM), most hits filed as inhibitors; P08659; note: nearly all actives have a fitted effect of over 55% in size
Target sequence (P08659 whole entry, looked up): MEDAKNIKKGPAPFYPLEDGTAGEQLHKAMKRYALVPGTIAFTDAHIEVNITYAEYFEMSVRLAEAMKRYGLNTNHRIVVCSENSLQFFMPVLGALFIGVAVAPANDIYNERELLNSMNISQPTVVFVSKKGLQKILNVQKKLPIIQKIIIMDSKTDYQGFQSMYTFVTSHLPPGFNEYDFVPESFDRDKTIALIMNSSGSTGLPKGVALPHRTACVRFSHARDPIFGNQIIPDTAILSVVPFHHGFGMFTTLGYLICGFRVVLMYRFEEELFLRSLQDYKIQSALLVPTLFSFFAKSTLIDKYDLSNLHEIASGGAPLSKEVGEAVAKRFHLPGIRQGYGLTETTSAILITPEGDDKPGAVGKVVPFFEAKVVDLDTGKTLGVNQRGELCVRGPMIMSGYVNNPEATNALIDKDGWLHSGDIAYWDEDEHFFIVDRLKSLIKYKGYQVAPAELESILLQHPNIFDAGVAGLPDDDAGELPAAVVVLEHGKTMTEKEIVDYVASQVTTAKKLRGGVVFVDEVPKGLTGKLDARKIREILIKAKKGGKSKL
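Biochemical qHTS of compounds, final roughly 60 µM downward over six points, against 10 nM purified firefly luciferase using Km concentrations of substrates (10 uM D-luciferin, 10 uM ATP) in Tris acetate pH 7.5 buffer; luminescence output.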
Hits are given with their value; n = inactive; u = inconclusive; x = no result given; [ ] = another dose, or the depositor's remark. Rows were chosen to be rich in hits. Some 7.3% of all compounds tested hit in one or more screens of this group. Calls come from the whole dose curve; as a rule, active = well fitted curve in the direction sought with a large enough effect; inconclusive = small, poorly fitted or top-dose-only effect, or another doubt; inactive = no such curve, though single readings can be large; an effect the other way counts as inactive or inconclusive.

SMILES	SMN2 splice enh	ELG1 genotox	Rab9 promoter act	p53 reactivator	NPC1 promoter act	FLuc modulator
CC(C)Oc1ccc(CNC(=O)CN2C(=O)CCn3nc(-c4cn(C)c5ccccc45)cc32)cc1	x	x	x	x	x	n
Nc1nc(-c2ccccc2)nn1S(=O)(=O)c1ccccc1	n	n	n	n	n	n
CC1CCCCN1C(=O)CSc1nnc(-c2ccccc2Cl)o1 (configuration not stated)	n	x	x	x	x	n
Cc1ccc(SCc2nc(-c3ccncc3)no2)cc1	n	n	n	n	n	n[2.3 µM]
O=S(=O)(c1ccccc1)c1nnn2c1nc(NC1CCCCC1)c1sccc12	x	x	x	x	x	n
Cc1ccc(Nc2cc(C)nc(NCc3ccccc3)n2)cc1	n	n	n	n	n	n
Oc1ccc(N=Nc2ccc(Br)cc2)c(O)c1	x	u	u	u	u	4.8µM
Cc1cccnc1NC(=O)c1cccc(S(=O)(=O)N2CCCc3ccccc32)c1	x	n	n	n	n	n
O=C(O)c1ccc(C(=O)O)c(C(=O)O)c1.[NH-][C@@H]1CCCC[C@@H]1[NH-].[Pt]	n[9.22 µM]	x	x	x	x	x
COC(=O)/C=C/COc1ccccc1[N+](=O)[O-]	n	n	u	u	n	21µM
Cc1cccc(-c2nc(-c3ccncc3)no2)c1	x	9.2µM	1.41µM	u	1.58µM	3.01µM
O=C1NC(=S)N(C(=O)c2ccc(F)cc2)/C1=C/c1ccccc1	n	n	n	u	n	u
O=C(NN1C(=O)/C(=C/c2ccc(O)c([N+](=O)[O-])c2)SC1=S)c1ccccc1Cl	n	n	n	n	n	17µM
Cc1ccc(O)c(-c2cc(-c3cccc(F)c3)n[nH]2)c1	u	n	n	u	n	u
Clc1cccc(Nc2nc(-c3ccncc3)cs2)c1	x	n	n	n	n	n
COc1ccccc1Nc1nc(C2(C)CCC(=O)O2)cs1 (configuration not stated)	n	n	n	u	n	15.1µM
COCCn1c(=O)[nH]c2cc(C(=O)NCc3ccccc3Cl)ccc2c1=O	3.98µM	x	x	x	x	n
CC(C)c1ccc(NC(=O)CSc2ncccc2C(=O)Oc2cccc([N+](=O)[O-])c2)cc1	10µM	16µM	4.5µM	u	4µM	u
CN(C)C(=O)c1ccc(-c2nc(N(C)Cc3ccco3)c3ccccc3n2)cc1	n	x	x	x	x	x
CC(=O)Nc1cccc(-c2csc(Nc3ccc(C)cn3)n2)c1	2.24µM	1.84µM	0.891µM	u	1µM	0.426µM
CCOC(=O)CN(Cc1ccccc1)C(C(=O)NC1CCCCC1)c1ccc(C)cc1 (configuration not stated)	n	x	x	x	x	n
COc1ccc(-c2nc(SCC(=O)Nc3cccc(C(C)=O)c3)n[nH]2)cc1	x	x	x	x	x	6.7µM
Cc1ccc(NC(=O)c2ccc(CSc3nnc(-c4ccncc4)n3C)cc2)cc1	n	n	n	n	n	1.9µM
Cc1cc(C)c(Nc2ncccc2C(=O)O)c(C)c1	x	n	n	n	n	n
COc1cc(NC(=O)CSc2nc(C)c(C)c(C)n2)cc(OC)c1	n	n	n	n	n	n
SMILES	SMN2 splice enh	ELG1 genotox	Rab9 promoter act	p53 reactivator	NPC1 promoter act	FLuc modulator
CC(C)c1ccc(CNc2ncccn2)cc1	x	u	u	n	u	13µM
CCCCOc1ccc(Cn2c(=O)sc3ccccc32)cc1OC	n	x	x	x	x	n
Cc1cccc(/C=N/NC(=O)c2cc(Br)ccc2OCc2ccccc2)n1	x	n	n	n	n	n
Cc1cc(NC(=O)c2cc(C(C)C)on2)no1	u	u	u	n	u	15µM
CC(C)C(=O)Nc1cccc(-c2csc(-c3ccccc3)n2)c1	u	n	n	u	n	16.9µM
COC(=O)COc1cc2ccccc2cc1C(=O)Nc1ccccc1	n	n	n	n	n	9.53µM
O=C(NCC1CCCO1)c1cccc(Oc2ccccc2)c1 (configuration not stated)	x	u	u	n	n	17µM
CCN1CCN(C(=O)c2nn(-c3ccc(C)cc3)c(=O)c3c2c2ccccc2n3C)CC1	25µM	n	n	n	n	n
CSC1=C(C#N)C(c2sccc2C)CC(=O)N1 (configuration not stated)	n	n	n	n	n	u
COc1ccc2cc(/C=C/C(=O)c3ccco3)c(Cl)nc2c1	n	u	u	n	u	u
O=C(NCCc1ccc(Cl)cc1)c1ccc2c(c1)N(Cc1ccccc1)CCS2	u	x	x	x	x	n
Clc1ccc(NCc2nc3ccccc3n2CCOc2ccccc2)cc1	n	x	x	x	x	u
O=C(CCc1ccccc1)Nc1ccc2c(c1)OCCO2	13µM	u	1.8µM	u	3.2µM	6µM
O=C1CN(c2nc3ccccc3n3cnnc23)CC(=O)N1CCc1ccccc1	n	n	n	n	n	n
COc1cc(-c2nc3ccccn3c2/N=C/c2ccc(F)cc2)ccc1O	n	n	n	n	n	u
COCCn1c(=O)[nH]c2cc(C(=O)OC)ccc2c1=O	n	n	n	n	n	n
CCOc1ccc2nc(N3CCCC(C(=O)Nc4ccc(CC)cc4)C3)sc2c1 (configuration not stated)	n	x	x	x	x	u
O=C(Nc1ccccc1)Nc1nncs1	n	n	n	n	n	u
COc1ccc(Nc2oc(COc3cccc(C)c3)nc2C#N)cc1	n	16.4µM	u	u	u	5.36µM
C=CCn1cccc(C(=O)Nc2cc(OC)cc(OC)c2)c1=O	n	n	n	n	n	u
CCn1c(CNC(=O)c2ccccc2F)nnc1SCC(=O)Nc1nncs1	x	n	n	n	n	n
Cc1c(C(=O)Nc2ccc(S(=O)(=O)Nc3ncccn3)cc2)oc2ccc(Cl)cc12	x	n	n	n	n	n
CC(=O)c1ccc(NC(=O)c2ccc3snnc3c2)cc1	x	15µM	4µM	n	4.5µM	u
Cc1csc(NC(=O)c2ccc3c(c2)OCO3)n1	x	u	n	u	u	3.38µM
CCCCNC(=O)c1nn(-c2ccc(C)cc2)c(=O)c2c1c1ccccc1n2C	n	x	x	x	x	n
SMILES	SMN2 splice enh	ELG1 genotox	Rab9 promoter act	p53 reactivator	NPC1 promoter act	FLuc modulator
COc1ccccc1C(=O)Nc1onc2c1CCCC2	3.5µM	x	x	x	x	2.7µM
COc1ccccc1NC(=O)Nc1nc2ccc(S(N)(=O)=O)cc2s1	x	u	4µM	n	u	u
O=C(O)c1nn(-c2ccccc2)nc1-c1nn(-c2ccccc2)nc1C(=O)O	n	n	n	n	n	21µM
COCCn1c(/C=C/c2ccccc2)nc2ccccc21	11µM	u	2µM	n	2.2µM	1.7µM
CC(C)CC(=O)n1nc(-c2ccco2)nc1NCc1ccc(Cl)cc1	n	x	x	x	x	n
Cn1c(-c2ccccc2)cc2onc(-c3ccccc3)c2c1=O	x	u	40µM	n	0.079µM	0.17µM
CC1=NN(c2ccccc2)C(=O)C1C(=O)c1cc([N+](=O)[O-])cc([N+](=O)[O-])c1 (configuration not stated)	n	n	n	n	n	u
Cc1cc(C)c2nc(N3CCC(C(=O)NCc4cccnc4)CC3)sc2c1	n	n	n	n	n	u
COCC1CCN(C(=O)c2cc(COc3cncc(Cl)c3)on2)C1 (configuration not stated)	x	n	n	n	n	n
